Measured values: PubChem BioAssay AID1117319 (Southern Research Institute, 2015)
Several values for one entry are separate records, joined by “and”; a condition that tells them apart may be missing. Equal entries are not always repeated. The campaign covered roughly 260,000 compounds. About 1,500 (0.58%) were called active. Another 5% or so got no clear call; they are omitted.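 The calls were made as follows: active = inhibition above a set limit at one or more doses, reproduced on every date tested; inconclusive = results disagree between test dates, or hit never tested in dose response; inactive = the rest.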 Only a sample is shown. Potency and affinity values are given separately.

Biological target: Virion infectivity factor (Human immunodeficiency virus type 1 group M subtype B (isolate BH10)) + Virion infectivity factor (Human immunodeficiency virus type 1 group M subtype B (isolate BRU/LAI)) + Virion infectivity factor (Human immunodeficiency virus type 1 group M subtype B (isolate PCV12)) + Virion infectivity factor (Human immunodeficiency virus type 1 group M subtype B (isolate HXB2)) + DNA dC->dU-editing enzyme APOBEC-3G (Homo sapiens) (UniProt P69720+P69721+P69722+P69723+Q9HC16)
Assay: inhibitors of Vif binding to APOBEC3G peptide, primary screen, biochemical, TR-FRET, GST-Vif 1-94, biotin-A3G peptide, dose response retest (AID 1117319);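 also: Vif residues 1-94 fused to GST binding biotinylated APOBEC3G peptide 110-148; 0% = full assay without inhibitor and 100% = GST in place of GST-Vif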
Conditions: stronger effect = higher value

inhibition, inactive:
CC(=O)Nc1ccccc1S(=O)(=O)CC1CC1(Cl)Cl (stereo not drawn) 4.64%
CC(=O)Nc1cccc(N(C)C)c1 6.55%
Cc1cc(NS(C)(=O)=O)c(=O)n(Cc2cccc(C(F)(F)F)c2)c1 0.67%
CSCC(=O)N1CCCC(CNC(=O)c2ccccc2Cl)C1 (stereo not drawn) -7.52%
COc1ccc(OCCSc2ncccn2)cc1 -7.11%
COC(=O)c1nc(NC(=O)c2ccc(Br)cc2)n[nH]1 23.4%
CCOc1ccc(N(C)S(=O)(=O)c2ccc3[nH]cc(C(=O)NCCOC)c(=O)c3c2)cc1 0.42%
COc1ccc(-c2c(-c3ccc(O)cc3O)n[nH]c2C)cc1OC 6.2%
CCOc1cccc(C2C(C(=O)c3ccc(C)o3)=C(O)C(=O)N2c2nccs2)c1 (stereo not drawn) -6.71%
O=C(N/N=C/c1ccc(OC(=O)c2ccccc2)c([N+](=O)[O-])c1)c1ccc(O)cc1 2.33%
CCOC(=O)N=Nc1c2ccccc2c2nc3no[nH]c3nc12 8.41%
Cc1ccc2cc(CN(C(=O)c3ccco3)c3cccc(C)c3C)c(=O)[nH]c2c1 -8.5%
C#Cc1ccc([C@@H]2C=C(C(=O)OCC=C)O[C@H](OCc3ccc(CO)cc3)C2)cc1 6.58%
CCOCCCNC(=O)/C(C#N)=C/c1ccc([N+](=O)[O-])o1 26.7%
COc1ccc(NC(=O)/C(C#N)=C/c2ccc3c(c2)n(C)c(=O)n3C)cc1 1.72%
N#C/C(=C/c1ccc(Br)o1)C(N)=O 10.3%
N#C/C(=C/c1ccc(F)cc1)C(N)=S -0.15%
Cc1ccc(NC(=O)/C(C#N)=C/c2ccc(Sc3nc(C)cc(C)n3)o2)cc1 -1.36%
COc1ccc(/C=C(\C#N)C(=O)Nc2ccc3[nH]c(=O)[nH]c3c2)cc1 11.7%
N#C/C(=C\c1ccc(-c2ccc(C(=O)O)cc2)o1)C(=O)Nc1ccc(F)cc1 15.6%
COc1ccc(NC(=O)c2ccc(Br)o2)cc1 6.22%
CC(=O)OC12CC3CC(C1)C(=NO)C(C3)C2 -2.41%
COc1ccc(Cn2cnc3c(NS(C)(=O)=O)c(C)c(C)cc32)cc1 -0.98%
Cc1ccc(-c2nc(CS(=O)CC(=O)NCCN3CCCCCC3)c(C)o2)cc1 (stereo not drawn) -1.41%
COc1ccc(-n2c(SCC(=O)Nc3ccc(C(=O)O)cc3)nnc2-c2ccccc2)cc1OC 4.7%
O=C(N/N=C/c1cc(Br)c(O)c(Br)c1)c1cccnc1 -0.54%
Cc1cc(C)cc(NC(=O)c2ccc(NC(=O)C3C4CC5OC(=O)C3C5C4)cc2)c1 (stereo not drawn) -3.35%
CCn1c(C)nnc1SCC(=O)Nc1cccc(C(F)(F)F)c1 -2.71%
CN(C(=O)c1ccc(C#N)cc1)c1nnc(-c2ccccn2)s1 -7.43%
Cc1ccc2nc3c(c(C(=O)O)c2c1)CCC3 32.8%
CCc1ccc2nc3c(c(C(=O)O)c2c1)CCC3 23.1%
Cc1c(C(=O)O)sc(=S)n1CCOc1ccccc1 5.91%
O=C(CCN1CCN(S(=O)(=O)c2ccc(Cl)cc2)CC1)Nc1ccc(F)cc1 1.22%
Cc1cc(O)c(C(C)C)cc1N=Cc1ccc(N(C)C)cc1 12.6%
Cc1cc(O)c(C(C)C)cc1N=Cc1ccccc1[N+](=O)[O-] -2.95%
Cc1cc(O)c(C(C)C)cc1N=Cc1ccccc1O -2.17%
COc1cccc(C=Nc2ccccc2C#N)c1O 14.7%
O=C(CC(O)(c1ccccc1)c1ccccc1)Nc1ccccn1 -5.64%
O=C1Nc2ccccc2C(=O)C1(Cl)Cc1ccccc1 (stereo not drawn) 2.05%
Cc1ccc(OCC(=O)OCc2nc3scc(-c4ccccc4)c3c(=O)[nH]2)cc1C -11.5%
Cn1c(=O)c2c(nc(SCCCC#N)n2Cc2ccccc2F)n(C)c1=O 5.84%
Cn1c(=O)c2c(nc(SCc3nn[nH]n3)n2Cc2ccccc2F)n(C)c1=O 26.4%
Cc1ccccc1-n1cnc2cc(NCc3cccs3)ccc21 4.79%
COc1ccccc1-n1cnc2cc(NCc3ccccc3O)ccc21 5.69%
COc1ccc(CC(=O)Nc2ccc(S(=O)(=O)Nc3cc(C)nc(C)n3)cc2)cc1OC -3.26%
CC(C)c1ccc(CCNC(=O)CCNC(=O)c2ccc(Br)cc2)cc1 -4.69%
COc1cccc(C=NCC(C)N=Cc2cccc(OC)c2O)c1O (stereo not drawn) 1.39%
Oc1c(Br)cc(Br)cc1C=NCc1ccccc1 -9.44%
Oc1cccc(C=NCc2ccccc2)c1 -4.5%
Oc1ccccc1C=NCC(O)c1ccccc1 (stereo not drawn) 22%
COC(=O)c1ccc(C2C(Oc3ccccc3)C(=O)N2CCc2ccc(F)cc2)cc1 (stereo not drawn) -5.73%
C=CCN(C(=O)CCS(=O)(=O)c1cccc2nsnc12)c1ccccc1 -10%
Cc1ccc(NC(=O)CN2C(=O)NC(C)(c3ccc(Cl)cc3)C2=O)cc1S(=O)(=O)N1CCOCC1 (stereo not drawn) 19.2%
CC(=O)c1ccc(S(=O)(=O)Nc2ccc(C(=O)NCC(c3cccs3)N3CCOCC3)cc2)cc1 (stereo not drawn) 3.75%
CC1(C)Cc2cccc(OCC(=O)N3CCN(c4ccccc4F)CC3)c2O1 -1.24%
c1ccc(N(c2ccccc2)c2nc(-n3ccnc3)nc(-n3ccnc3)n2)cc1 -4.38% and -2.66%
CN(c1ccccc1)c1nc(-n2ccnc2)nc(-n2ccnc2)n1 -3.98%
O=C(NCCC1=CCCCC1)c1ccc2c(=O)n3c(nc2c1)CCCCC3 -3.44%
Cc1cc(C)nc(N2CCCC(C(=O)NCc3ccc4c(c3)OCO4)C2)n1 (stereo not drawn) -5.32%
COc1cc(C)c(NC(=O)COc2cccc3c2OC(C)(C)C3)cc1OC -1.98%
[O-][n+]1onc2c3ccnnc3ccc21 0.24%
Cc1cc2c(ccc3c2no[n+]3[O-])nn1 7.27%
CCOc1ccc(CCNC(=O)c2cccc(S(=O)(=O)N3CCCCC3)c2)cc1OCC -3.3%
O=C(Cn1c(=S)[nH]c2ncccc2c1=O)NCCc1ccccc1 -0.88%
O=C(NCCCN1CCOCC1)c1ccc2c(=O)n(Cc3ccccc3)c(=S)[nH]c2c1 -10.2%
CCOC(=O)C1=C(O)c2ccccc2C(=O)/C1=C\c1ccc(CC)cc1 31.5%
CCOC(=O)C1=C(Cc2ccc(OC)cc2)C(=O)c2ccccc2C1=O 24.3%
CCN(CC)/C(=N\S(=O)(=O)c1ccc(F)cc1)c1ccccc1 3.32%
COCCNC(=S)N1CCCN(c2nc3cc(C)ccc3cc2C#N)CC1 3.12%
Cc1ccc(S(=O)(=O)N(Cc2ccccc2)c2ccccc2C(=O)NCc2cccnc2)cc1 1.8%
COc1ccc(NCc2n[nH]c(=O)c3ccccc23)cc1 4.49%
O=c1[nH]nc(CNc2ccc(C(F)(F)F)cc2)c2ccccc12 -3.84%
CC(NC(=O)COC(=O)c1cc(S(=O)(=O)N2CCOCC2)ccc1F)c1ccccc1 (stereo not drawn) 4.22%
Cc1ccc(S(=O)(=O)Nc2cccc(C(=O)N3CCC(C(N)=O)CC3)c2)cc1 -11.3%
O=C(CSc1nc2ccccc2c(=O)n1-c1ccccc1Cl)Nc1cccc(S(=O)(=O)N2CCOCC2)c1 12.8%
Cc1cc(C)nc(NS(=O)(=O)c2ccc(NC(=O)c3cc(=O)c4ccccc4o3)cc2)n1 -13.1%
Cc1ccc(C(=O)NC(=S)NNC(=O)COc2ccc([N+](=O)[O-])cc2)cc1 -1.27%
Cc1cc(/C=C2/NC(=O)N(c3ccccc3)C2=O)c(C)n1-c1cccnc1 5.85%
Cc1cc(C=C2C(=O)c3ccccc3C2=O)c(C)n1-c1cccc(C(=O)O)c1 24.6%
Cc1cccc(N2C(=O)CC(N3CCN(c4ccccc4)CC3)C2=O)c1 (stereo not drawn) 6.83%
Cc1ccccc1N=C1NC(=O)CS1 -1.84%
Cc1ccc(N=C2NC(=O)CS2)cc1 32.9%
CCOC(=O)C(NC(=O)c1cccc(Cl)c1)(Nc1sc2c(c1C(N)=O)CCC2)C(F)(F)F (stereo not drawn) 30.9%
Nc1nc2nc(-c3ccc(F)cc3)cc(C(F)(F)F)n2n1 12.1%
COc1ccc(NS(=O)(=O)c2cccc(C(=O)NNC(=O)c3ccccc3O)c2)cc1 9.79%
COc1ccc(NS(=O)(=O)c2cccc(C(=O)NNC(=O)c3cccc(NC(C)=O)c3)c2)cc1 2.28%
CCc1ccc(N(C(=O)CNC(=O)c2ccco2)C(C(=O)NCC2CCCO2)c2ccccc2)cc1 (stereo not drawn) 6.06%
O=C(CCNC(=O)c1ccccc1Cl)Nc1nc(-c2ccccc2Cl)cs1 15.5%
NC(=O)c1ccc(-n2nnnc2SCc2ccccc2)cc1 -2.97%
COC(=O)c1ccccc1-c1ccc(C=O)o1 -12.2%
COC(=O)c1ccccc1-c1ccc(/C=N/NC(N)=O)o1 -4.17%
COc1cc(/C=C(\C#N)c2ccccn2)cc(OC)c1O 7.21%
COc1cc(C(=O)Oc2cccc(C=O)c2)cc(OC)c1OC 8.54%
